Laboratory results: PubChem BioAssay (NCATS)
Inconclusive results are not listed. Unless noted, calls come from the whole dose curve; as a rule, active = well fitted curve in either direction with a large enough effect (not every such curve was filed as active); inconclusive = small, poorly fitted or top-dose-only effect, or another doubt; inactive = flat fitted curve, though single readings scatter.

Tests used:
[1] = AP1 Signaling Pathway (AID 357); settings: ME-180 AP-1-bla reporter, EGF-induced, beta-lactamase ratio, 5 h; at 17.2 µM (top of the series) unless noted;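 note: ME-180 reporter cells stimulated with EGF at its EC50 level; % is set by controls: 0 for no effect and ±100 for the full control effect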
Summary of the method: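 Modulation of EGF-driven AP-1 transcription was assessed with a beta-lactamase reporter in ME-180 cells. Compound and EC50 EGF were co-incubated 5 hours at 37 °C before 2.5-hour CCF4 loading at room temperature and dual-emission reading.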

[2] = NFAT Signaling Pathway (AID 444); settings: Jurkat NFAT-bla M1, carbachol, beta-lactamase ratio, 5 h; at 17.2 µM (top of the series) unless noted;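 note: carbachol stimulus at about its EC50 of 1 µM final; % is set by controls: 0 for no effect and ±100 for the full control effect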
Summary of the method: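 Jurkat cells carrying an NFAT-driven β-lactamase reporter and co-transfected muscarinic M1 receptor were treated with compound plus carbachol (1 uM final, an EC50 level) for 5 h at 37 °C. CCF4 loading followed for 1 h at RT; 460/530 nm ratio gave %activity.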

[3] = Stat Signaling Pathway (AID 446); settings: ME-180 SIE beta-lactamase reporter, IL-6 stimulated, 5 h; at 17.2 µM (top of the series) unless noted;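 note: ME-180 cervical cancer cells given 40 pM IL-6 alongside compound; SIE-controlled beta-lactamase reporter measured as 460/530 nm FRET emission ratio; % is set by controls: 0 for no effect and ±100 for the full control effect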
Summary of the method: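 Reporter line: ME-180 cervical carcinoma, SIE-beta-lactamase. Treatment: compound with 40 pM IL-6, 5 hrs, 37 C, in low-serum OPTI-MEM with 10 mM HEPES pH 7.3. Detection: 460/530 nm fluorescence.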

[4] = biological target: Glucocorticoid receptor (Homo sapiens) (UniProt P04150); assay: GR-GFP Redistribution (AID 450;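 active = compounds whose dose series gives a full or clear partial fitted curve of increased nuclear translocation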; note: potency is the fitted concentration of half-maximal effect)
Chain of Glucocorticoid receptor (Homo sapiens) (P04150 whole entry, looked up): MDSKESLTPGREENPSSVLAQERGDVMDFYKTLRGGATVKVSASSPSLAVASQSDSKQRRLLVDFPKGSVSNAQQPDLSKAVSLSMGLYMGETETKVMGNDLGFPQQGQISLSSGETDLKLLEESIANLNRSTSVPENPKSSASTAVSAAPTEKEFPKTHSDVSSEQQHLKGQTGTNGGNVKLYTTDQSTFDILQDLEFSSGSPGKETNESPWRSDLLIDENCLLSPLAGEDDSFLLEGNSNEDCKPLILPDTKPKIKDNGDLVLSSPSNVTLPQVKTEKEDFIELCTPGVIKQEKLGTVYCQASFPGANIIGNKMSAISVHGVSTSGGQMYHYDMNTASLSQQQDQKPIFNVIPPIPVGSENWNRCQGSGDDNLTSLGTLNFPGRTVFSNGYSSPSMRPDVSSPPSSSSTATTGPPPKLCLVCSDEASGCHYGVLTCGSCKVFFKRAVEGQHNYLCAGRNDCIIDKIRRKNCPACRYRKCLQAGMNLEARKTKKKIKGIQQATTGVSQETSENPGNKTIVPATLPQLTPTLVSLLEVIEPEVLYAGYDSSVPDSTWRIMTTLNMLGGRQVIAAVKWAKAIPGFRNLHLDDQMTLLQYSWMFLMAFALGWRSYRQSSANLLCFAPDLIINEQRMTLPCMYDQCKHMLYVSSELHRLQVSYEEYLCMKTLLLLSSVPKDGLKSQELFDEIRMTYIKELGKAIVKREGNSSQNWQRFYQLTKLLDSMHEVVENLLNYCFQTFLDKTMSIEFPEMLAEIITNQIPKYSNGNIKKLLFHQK

CCOc1ccc(Br)cc1CC(=O)O
inactive: activity change, negative = inhibition [1] 8.45% | activity change, negative = inhibition [2] -5.28% | activity, negative = inhibition [3] 12.6% | Potency [4] > 20.6 µM

O=S(=O)(c1ccccc1)N(CC(O)CN1CCCCC1)c1ccccc1 (centres undefined)
inactive: activity change, negative = inhibition [1] -4.48% | activity change, negative = inhibition [2] -23% | activity, negative = inhibition [3] 3.01% | Potency [4] > 20.6 µM

Cc1ccc(C(=O)NCCCNCCCNC(=O)c2ccc(C)nc2)cn1
inactive: activity change, negative = inhibition [1] 8.18% | activity change, negative = inhibition [2] -5.81% | activity, negative = inhibition [3] 5.34% | Potency [4] > 20.6 µM

Cc1cc(=O)oc(C)c1C(=O)NCC1CCCO1 (centres undefined)
inactive: activity change, negative = inhibition [1] 2.9% | activity change, negative = inhibition [2] -0.802% | activity, negative = inhibition [3] 1.38% | Potency [4] > 20.6 µM

CCOC(=O)C1=C(CSc2nc(C)cc(C)c2C#N)OC(N)=C(C#N)C1c1cccs1 (centres undefined)
inactive: activity change, negative = inhibition [1] 18.8% | activity change, negative = inhibition [2] -27.2% | activity, negative = inhibition [3] -6.58% | Potency [4] > 20.6 µM

CN(C)c1nc2n(c(=O)n1)C(C#N)CS2 (centres undefined)
inactive: activity change, negative = inhibition [1] -5.05% | activity change, negative = inhibition [2] 3.5% | activity, negative = inhibition [3] 5.84% | Potency [4] > 20.6 µM

COc1ccc(-c2nn3c(-c4ccccn4)nnc3s2)cc1OC
inactive: activity change, negative = inhibition [1] -16.2% | activity change, negative = inhibition [2] -21.8% | activity, negative = inhibition [3] -2.76% | Potency [4] > 20.6 µM

Fc1ccc(OCCOCCNCC2CCCO2)cc1 (centres undefined)
inactive: activity change, negative = inhibition [1] 12.2% | activity change, negative = inhibition [2] -14.1% | activity, negative = inhibition [3] 21.6% | Potency [4] > 20.6 µM

N#C/C(C(=O)NCc1ccco1)=C1/SC(Cc2ccc(F)cc2)C(=O)N1c1ccccc1 (centres undefined)
inactive: activity change, negative = inhibition [1] 1.52% | activity change, negative = inhibition [2] -9.67% | activity, negative = inhibition [3] -22.9% | Potency [4] > 20.6 µM

CSCCC(CO)NC(=O)OCc1ccccc1 (centres undefined)
inactive: activity change, negative = inhibition [1] 0.666% | activity change, negative = inhibition [2] -0.945% | activity, negative = inhibition [3] 2.15% | Potency [4] > 20.6 µM

Nc1nnnn1/N=C/c1cccs1
inactive: activity change, negative = inhibition [1] 7.92% | activity change, negative = inhibition [2] -9.98% | activity, negative = inhibition [3] 2.51% | Potency [4] > 20.6 µM

COc1cccc(-c2nn3c(-c4ccccn4)nnc3s2)c1
inactive: activity change, negative = inhibition [1] -5.18% | activity change, negative = inhibition [2] -17% | activity, negative = inhibition [3] 9.86% | Potency [4] > 20.6 µM

CCCCn1c(-c2ccc(Cl)cc2)nc2c(=O)n(C)c(=O)[nH]c21
inactive: activity change, negative = inhibition [1] 22.6% | activity change, negative = inhibition [2] -14.1% | activity, negative = inhibition [3] 27.6% | Potency [4] > 20.6 µM

COc1ccc(C2/C(=C(/O)c3cnn(-c4ccccc4)c3C)C(=O)C(=O)N2CCN(C)C)cc1OC (centres undefined)
inactive: activity change, negative = inhibition [1] -0.291% | activity change, negative = inhibition [2] 18.7% | activity, negative = inhibition [3] -4.43% | Potency [4] > 20.6 µM

Cn1c(OCc2cccnc2)nc2c1c(=O)n(Cc1ccccc1)c(=O)n2C
inactive: activity change, negative = inhibition [1] -12.1% | activity change, negative = inhibition [2] -1.28% | activity, negative = inhibition [3] 4.58% | Potency [4] > 20.6 µM

Cc1nnc(SCC(=O)N2CCOCC2)c2ccccc12
inactive: activity change, negative = inhibition [1] -1.59% | activity change, negative = inhibition [2] 3.16% | activity, negative = inhibition [3] 2.48% | Potency [4] > 20.6 µM

COc1ccc(-n2c(=O)c3c4c(sc3n3c(C)nnc23)CC(C)CC4)cc1 (centres undefined)
inactive: activity change, negative = inhibition [1] -0.998% | activity change, negative = inhibition [2] -0.396% | activity, negative = inhibition [3] 10.9% | Potency [4] > 20.6 µM

Cc1ccc(S(=O)(=O)N(CC(O)CN(C)C)c2ccccc2)cc1 (centres undefined)
inactive: activity change, negative = inhibition [1] 6.2% | activity change, negative = inhibition [2] -0.131% | activity, negative = inhibition [3] 7.64% | Potency [4] > 20.6 µM

CSc1nc2sc3c(c2c2nnnn12)CCC3
inactive: activity change, negative = inhibition [1] -5.46% | activity change, negative = inhibition [2] -14.8% | activity, negative = inhibition [3] 9.44% | Potency [4] > 20.6 µM

CCN(CC)CCCN1C(=O)C(=O)/C(=C(/O)c2ccccc2)C1c1ccccn1 (centres undefined)
inactive: activity change, negative = inhibition [1] -0.714% | activity change, negative = inhibition [2] 5.2% | activity, negative = inhibition [3] 3.59% | Potency [4] > 20.6 µM

Nc1nc2n(n1)C(c1ccc(F)cc1)CC(c1ccc(F)cc1)N2 (centres undefined)
inactive: activity change, negative = inhibition [1] -1.23% | activity change, negative = inhibition [2] 10.7% | activity, negative = inhibition [3] 5.35% | Potency [4] > 20.6 µM

Cc1nn2c(-c3ccc(Cl)cc3)nnc2s1
inactive: activity change, negative = inhibition [1] -4.06% | activity change, negative = inhibition [2] -5.76% | activity, negative = inhibition [3] 14.5% | Potency [4] > 20.6 µM

CC(C)(C)NC(=O)/C=N/O
inactive: activity change, negative = inhibition [1] 10.5% | activity change, negative = inhibition [2] 23.2% | activity, negative = inhibition [3] 3.21% | Potency [4] > 20.6 µM

Cc1ccc2cc(CNC(C)(C)C)c(=O)[nH]c2c1
inactive: activity change, negative = inhibition [1] 2.11% | activity change, negative = inhibition [2] -5.21% | activity, negative = inhibition [3] -2.54% | Potency [4] > 20.6 µM

CCc1nc2n[nH]c(N)c2c2c1CSC(C)(C)C2
inactive: activity change, negative = inhibition [1] 1.67% | activity change, negative = inhibition [2] 14.6% | activity, negative = inhibition [3] -13.2% | Potency [4] > 20.6 µM

NC(=O)c1cc(-c2ccccc2)nc(Oc2ccccc2)n1
inactive: activity change, negative = inhibition [1] -14.4% | activity change, negative = inhibition [2] -25.9% | activity, negative = inhibition [3] -5.87% | Potency [4] > 20.6 µM
